# From PubChem BioAssay (Tox21)
# Inconclusive results are not listed. Entries that show only a call come without a potency. Calls of active or inactive are those of the source. Unless noted, the call rests on the fitted dose curve; in most records, active means well fitted curve in the direction sought with a large enough effect in the repeat runs; inconclusive means weak or mixed curves; inactive means no such curve, though single readings can be large; an effect the other way counts as inactive or inconclusive.
# Columns and labels:
# [1] = qHTS assay to identify small molecule antagonists of the glucocorticoid receptor (GR) signaling pathway - cell viability counter screen (AID 720693); further: nearly all actives have a fitted effect of over 55% in size; further: potency means the concentration at half of the fitted maximal effect
# [2] = qHTS assay for identifying genotoxic compounds that show differential cytotoxicity against isogenic chicken DT40 cell lines with known DNA damage response pathways - wild type cell line (AID 743012); further: nearly all actives have a fitted effect of over 60% in size; further: potency means the concentration at half of the fitted maximal effect
# Outline: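 CellTiter-Glo luminescence readout of viability in wild type DT40 cells after 40 h compound exposure at 37 C/5% CO2; 300 cells/well; reagent incubated 30 min at room temperature before reading.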
# [3] = qHTS assay for identifying genotoxic compounds that show differential cytotoxicity against isogenic chicken DT40 cell lines with known DNA damage response pathways - Rev3 mutant cell line (AID 743014); further: nearly all actives have a fitted effect of over 55% in size; further: potency means the concentration at half of the fitted maximal effect
# [4] = qHTS assay for identifying genotoxic compounds that show differential cytotoxicity against isogenic chicken DT40 cell lines with known DNA damage response pathways - Rad54/Ku70 mutant cell line (AID 743015); further: nearly all actives have a fitted effect of over 60% in size; further: potency means the concentration at half of the fitted maximal effect
# [5] = qHTS assay to identify small molecule antagonists of the androgen receptor (AR) signaling pathway - cell viability counter screen (AID 743033; further: nearly all actives have a fitted effect of over 45% in size)
# [6] = qHTS assay to identify small molecule antagonists of the androgen receptor (AR) signaling pathway using the MDA cell line - cell viability counter screen (AID 743041; further: nearly all actives have a fitted effect of over 45% in size; further: potency means the concentration at half of the fitted maximal effect)
# Outline: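 Viability read by CellTiter-Fluor fluorescence in the same wells as the antagonist screen, added after 15.5 h of a 16 h, 37C exposure. Human breast carcinoma MDA-kb2 AR-luc cells, compounds co-dosed with agonist R1881.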
# [7] = biological target: Androgen receptor (Homo sapiens) (UniProt P10275); assay: qHTS assay to identify small molecule agonists of the androgen receptor (AR) signaling pathway using the MDA cell line (AID 743040; further: nearly all actives have a fitted effect of over 20% in size)
# Chain of Androgen receptor (Homo sapiens) (P10275 whole entry, looked up): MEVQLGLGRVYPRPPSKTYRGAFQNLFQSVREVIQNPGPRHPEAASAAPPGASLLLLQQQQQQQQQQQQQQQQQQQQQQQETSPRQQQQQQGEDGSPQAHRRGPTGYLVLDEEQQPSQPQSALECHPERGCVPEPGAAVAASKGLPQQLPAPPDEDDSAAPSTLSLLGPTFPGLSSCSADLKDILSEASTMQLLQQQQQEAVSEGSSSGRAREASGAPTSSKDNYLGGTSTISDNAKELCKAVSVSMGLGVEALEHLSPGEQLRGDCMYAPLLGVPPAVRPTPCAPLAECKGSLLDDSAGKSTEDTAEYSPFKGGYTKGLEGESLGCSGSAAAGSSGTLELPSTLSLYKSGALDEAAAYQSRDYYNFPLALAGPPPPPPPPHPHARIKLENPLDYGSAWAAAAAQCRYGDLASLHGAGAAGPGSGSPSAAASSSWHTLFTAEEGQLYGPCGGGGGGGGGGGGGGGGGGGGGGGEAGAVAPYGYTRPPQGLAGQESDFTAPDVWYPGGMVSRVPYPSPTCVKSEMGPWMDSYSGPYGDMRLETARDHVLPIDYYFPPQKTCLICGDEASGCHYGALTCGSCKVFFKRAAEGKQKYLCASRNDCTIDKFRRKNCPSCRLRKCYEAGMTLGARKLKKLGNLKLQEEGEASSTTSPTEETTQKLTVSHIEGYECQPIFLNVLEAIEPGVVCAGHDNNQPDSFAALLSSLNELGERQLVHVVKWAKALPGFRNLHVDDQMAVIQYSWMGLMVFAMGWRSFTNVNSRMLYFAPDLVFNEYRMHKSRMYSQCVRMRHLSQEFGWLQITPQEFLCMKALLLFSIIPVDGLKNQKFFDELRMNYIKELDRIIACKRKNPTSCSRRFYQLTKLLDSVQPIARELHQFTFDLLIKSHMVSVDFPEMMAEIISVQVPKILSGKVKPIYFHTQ
# Outline: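 Luciferase agonist assay: 16 h compound exposure at 37C without CO2 in MDA-kb2 AR-luc cells, whose MMTV promoter responds to both AR and GR. Luminescence measured after 30 min room-temperature incubation with ONE-Glo.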
# [8] = biological target: Androgen receptor (Homo sapiens) (UniProt P10275); assay: qHTS assay to identify small molecule antagonists of the androgen receptor (AR) signaling pathway (AID 743035; active means well fitted inhibition curve with a large enough effect in the signal ratio in the repeat runs, not every such curve was filed as active; the % refers to the signal ratio; further: potency means the concentration at half of the fitted maximal effect)
# Outline: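 AR-bla HEK293 reporter cells; 4 h settle at 37C/5% CO2; compound + R1881 agonist, 16 h at 37C; LiveBLAzer B/G FRET substrate 2 h RT; fluorescence intensity read. qHTS format.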
SMILES,Potency [1],Potency [2],Potency [3],Potency [4],Potency [5],Potency [6],Potency [7],Potency [8]
Cn1nnnc1SCC1=C(C(=O)O)N2C(=O)[C@@H](NC(=O)[C@H](OC=O)c3ccccc3)[C@H]2SC1,inactive,inactive,inactive,inactive,inactive,inactive,–,–
O=C(O)[C@@H](O)[C@H](O)[C@H](O)[C@@H](O)C(=O)O (tested in a mixture with another compound),inactive,inactive,inactive,inactive,inactive,inactive,–,–
CC1(C)C2CC[C@]3(C)[C@H](C(=O)C=C4[C@@H]5C[C@@](C)(C(=O)O)CC[C@]5(C)CC[C@]43C)[C@@]2(C)CC[C@@H]1O[C@H]1O[C@H](C(=O)O)[C@@H](O)[C@H](O)[C@H]1O[C@@H]1O[C@H](C(=O)O)[C@@H](O)[C@H](O)[C@H]1O (stereo partly specified),inactive,inactive,inactive,inactive,inactive,inactive,–,–
Cc1c(Cl)cccc1Nc1ncccc1C(=O)O,inactive,inactive,inactive,inactive,inactive,inactive,–,–
NCCC(=O)[N-][C@@H](Cc1cnc[nH]1)C(=O)O.[Zn],inactive,inactive,inactive,inactive,inactive,inactive,–,–
O=C(CO)[C@@H](O)[C@H](O)[C@@H](O)C(=O)O,inactive,inactive,inactive,inactive,inactive,inactive,–,–
O=c1[nH]cnc2[nH]cc(CN3CCCCC3)c12,inactive,inactive,inactive,inactive,inactive,inactive,–,–
CCN(CC)CCOC(=O)c1ccc(N)cc1Cl,inactive,inactive,inactive,inactive,inactive,inactive,–,–
CCCCCCCCCCCCCCCCCC(=O)OCCO,inactive,inactive,inactive,inactive,inactive,inactive,–,–
C=CCSSSCC=C,inactive,inactive,inactive,inactive,inactive,inactive,–,–
CCC(C)[C@@H](N)C(=O)O (stereo partly specified),inactive,inactive,inactive,inactive,inactive,inactive,–,–
CC(=O)N[C@@H]1C(O[C@H]2O[C@H](C(=O)O)C(O)[C@H](O)[C@H]2O)[C@H](O)[C@@H](CO)O[C@H]1O[C@@H]1C(C(=O)O)O[C@@H](O[C@H]2[C@H](O)[C@@H](CO)OC(O)[C@@H]2NC(C)=O)[C@H](O)[C@H]1O (stereo partly specified),inactive,inactive,inactive,inactive,inactive,inactive,–,–
COC(=O)CC[C@H](N)C(=O)O,inactive,inactive,inactive,inactive,inactive,inactive,–,–
CCOC(=O)[C@H](CCc1ccccc1)N[C@@H](C)C(=O)N1CC2(C[C@H]1C(=O)O)SCCS2,inactive,inactive,inactive,inactive,inactive,inactive,–,–
CC(=O)N[C@@H]([C@@H](O)[C@H](O)[C@H](O)CO)[C@@H](O)CC(=O)C(=O)O,inactive,inactive,inactive,inactive,inactive,inactive,–,–
CCCCC/C=C\C/C=C\C/C=C\CCCCC(=O)O,inactive,inactive,inactive,inactive,inactive,inactive,–,–

SMILES,Potency [1],Potency [2],Potency [3],Potency [4],Potency [5],Potency [6],Potency [7],Potency [8]
CCCCCCCCCCCCCCCCCC(=O)OCC(C)O (stereo unspecified),inactive,inactive,inactive,inactive,inactive,26.6 µM (active),–,–
C=CC1=C(C)C2=CC3=NC(=C(CC(=O)[O-])C4=NC(=C(C)C4=C([O-])[O-])C=c4[n-]c(c(C)c4CC)=CC1=N2)C(CCC(=O)[O-])C3C.[Cu+2].[Na+].[Na+].[Na+] (stereo unspecified),inactive,29.8 µM (active),23.7 µM (active),29.8 µM (active),inactive,22.1 µM (active),–,–
CCCCCCC(=O)O[C@H]1CC[C@H]2[C@@H]3CCc4cc(O)ccc4[C@H]3CC[C@]12C,inactive,inactive,inactive,inactive,inactive,inactive,–,–
CC1(O)CCC(C(C)(C)O)CC1 (stereo unspecified),inactive,inactive,inactive,inactive,inactive,inactive,–,–
CCC(=O)NS(=O)(=O)c1ccc(-c2c(-c3ccccc3)noc2C)cc1,inactive,inactive,inactive,inactive,inactive,inactive,–,–
NC(N)=NCC1COc2ccccc2O1 (stereo unspecified),inactive,inactive,inactive,inactive,inactive,inactive,–,–
Nc1ncnc2c1ncn2CCOCP(=O)(O)O,inactive,inactive,inactive,inactive,inactive,inactive,–,–
CN1CCC(OC(=O)C(Oc2ccc(Cl)cc2)Oc2ccc(Cl)cc2)CC1,inactive,inactive,inactive,inactive,inactive,inactive,–,–
C=C(NC(=O)C(=C)NC(=O)c1csc(C2=N[C@@H]3c4csc(n4)[C@H]4NC(=O)c5csc(n5)[C@H]([C@](C)(O)[C@@H](C)O)NC(=O)[C@H]5CSC(=N5)C(=CC)NC(=O)C([C@@H](C)O)NC(=O)c5csc(n5)[C@]3(CC2)NC(=O)[C@H](C)NC(=O)C(=C)NC(=O)[C@H](C)NC(=O)C([C@@H](C)CC)NC2C=Cc3c([C@H](C)O)cc(nc3C2O)C(=O)O[C@@H]4C)n1)C(N)=O (stereo partly specified),inactive,2.54 µM (active),3.2 µM (active),4.03 µM (active),–,–,inactive,–
CCN(CC)CCCC(C)Nc1cc(/C=C/c2ccccc2Cl)nc2cc(Cl)ccc12 (stereo unspecified),inactive,26.6 µM (active),29.8 µM (active),29.8 µM (active),–,inactive,–,–
C#C[C@]1(OC(C)=O)CC[C@H]2[C@@H]3CCC4=CC(=O)CC[C@@H]4[C@H]3CC[C@@]21C,6.01 µM (active),4.22 µM (active),10.6 µM (active),8.41 µM (active),–,inactive,–,–
OC[C@@H](O)C(O)[C@H](O)CO,inactive,inactive,inactive,inactive,–,inactive,–,–
C=C[C@]1(C)C[C@@H](OC(=O)CSC(C)(C)CNC(=O)[C@H](N)C(C)C)[C@]2(C)[C@H](C)CC[C@]3(CCC(=O)[C@H]32)[C@@H](C)[C@@H]1O,inactive,0.188 µM (active),0.335 µM (active),0.376 µM (active),–,–,inactive,23.9 µM (active)
O=C(O)c1ccc(OCCn2ccnc2)cc1,inactive,inactive,inactive,inactive,inactive,inactive,–,–
CC(=O)Oc1cc(C)c(OC(C)=O)c2ccccc12,inactive,21.1 µM (active),23.7 µM (active),23.7 µM (active),–,inactive,–,–
NC(Cc1ccccc1)C(=O)O (stereo unspecified),inactive,inactive,inactive,inactive,–,inactive,–,–
